Counter-ions that a name gives are not always drawn. ± gives the standard deviation.
System: Jurkat
Test: mean cell size (FSC-A) relative to DMSO control (fraction of control); higher = larger cells
Conditions: 48 h
Summary of the method: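 Jurkat cells seeded at 600 cells/µl were incubated 1 h, then exposed for 48h to the Enzo Screen-Well FDA Approved Drug Library v2.0 at 25µM in 0.9% (v/v) final DMSO. Drugs that cut counts below 20% of controls were diluted 10-fold and retested, down to 25nM. Cell count and mean cell size (forward scatter area) were read on an Accuri C6 flow cytometer, relative to solvent-only controls. Plates held 6-12 controls; values are means of 3 biological replicates.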

Row | SMILES | mean cell size
1 | O=c1[nH]cc(F)c(=O)[nH]1 [Fluorouracil (5-Fluorouracil)] (concentration: 25 µM) | 1.12 ± 0.037
2 | COC1=CC(=O)C[C@@H](C)[C@]12Oc1c(Cl)c(OC)cc(OC)c1C2=O [Griseofulvin] (concentration: 2.5 µM) | 0.975 ± 0.02
3 | CC(=O)OCC[N+](C)(C)C [Acetylcholine Chloride] (concentration: 25 µM) | 0.999 ± 0.056
4 | CCN(CC)CCNC(=O)c1cc(Cl)c(N)cc1OC [Metoclopramide·HCl] (concentration: 25 µM) | 0.951 ± 0.018
5 | O=C1NC(=O)C(c2ccccc2)(c2ccccc2)N1 [Phenytoin] (concentration: 25 µM) | 0.978 ± 0.042
6 | CCC1(c2ccccc2)C(=O)NCNC1=O [Primidone] (concentration: 25 µM) | 1 ± 0.021
7 | CC[C@]1(O)C[C@H]2CN(CCc3c([nH]c4ccccc34)[C@@](C(=O)OC)(c3cc4c(cc3OC)N(C=O)[C@H]3[C@@](O)(C(=O)OC)[C@H](OC(C)=O)[C@]5(CC)C=CCN6CC[C@]43[C@@H]65)C2)C1 [Vincristine Sulfate] (concentration: 25 nM) | 0.985 ± 0.011
8 | COc1ccccc1OCCNCC(O)COc1cccc2[nH]c3ccccc3c12 (centres undefined) [Carvedilol] (concentration: 25 µM) | 1.01 ± 0.014
9 | CNC[C@H](O)c1cccc(O)c1 [Phenylephrine] (concentration: 25 µM) | 0.999 ± 0.036
10 | CC(C)NCC(O)COc1ccc(CCOCC2CC2)cc1 (centres undefined) [Betaxolol·HCl] (concentration: 25 µM) | 1.01 ± 0.038
11 | CCCc1cc(=O)[nH]c(=S)[nH]1 [Propylthiouracil] (concentration: 25 µM) | 1.02 ± 0.048
12 | CN1CC2c3ccccc3Oc3ccc(Cl)cc3C2C1 (centres undefined) [Asenapine Maleate] (concentration: 25 µM) | 0.938 ± 0.019
13 | COC(=O)Nc1nc2cc(C(=O)c3ccccc3)ccc2[nH]1 [Mebendazole] (concentration: 250 nM) | 0.965 ± 0.029
14 | Nc1ccc(O)c(C(=O)O)c1 [Mesalamine (5-Aminosalicylic Acid)] (concentration: 25 µM) | 0.912 ± 0.019
15 | O=c1[nH]cnc2c1ncn2[C@H]1CC[C@@H](CO)O1 [Didanosine] (concentration: 25 µM) | 0.9758 ± 0.0048
16 | NCCS [Cysteamine·HCl] (concentration: 25 µM) | 0.957 ± 0.034
17 | CCOC(=O)[C@H](CCc1ccccc1)N[C@@H](C)C(=O)N1[C@H](C(=O)O)C[C@@H]2CCC[C@@H]21 [Ramipril] (concentration: 25 µM) | 1.01 ± 0.029
18 | CN(C)CCC=C1c2ccccc2COc2ccccc21 [Doxepin·HCl] (concentration: 25 µM) | 0.978 ± 0.049
19 | C[C@@H]1C[C@H]2[C@@H]3CCC4=CC(=O)C=C[C@]4(C)[C@@]3(F)[C@@H](O)C[C@]2(C)[C@@]1(O)C(=O)CO [Dexamethasone] (concentration: 25 µM) | 0.917 ± 0.019
20 | Nc1ncnc2c1ncn2[C@@H]1O[C@H](CO)[C@@H](O)[C@H]1O [Adenosine] (concentration: 25 µM) | 1 ± 0.041

Row | SMILES | mean cell size
21 | CC1=C(C(=O)O)N2C(=O)[C@@H](NC(=O)[C@H](N)c3ccc(O)cc3)[C@H]2SC1 [Cefadroxil] (concentration: 25 µM) | 0.937 ± 0.014
22 | COc1cc2nc(N3CCN(C(=O)C4COc5ccccc5O4)CC3)nc(N)c2cc1OC (centres undefined) [Doxazosin Mesylate] (concentration: 2.5 µM) | 1.01 ± 0.011
23 | CN(C)CCCN1c2ccccc2Sc2ccc(Cl)cc21 [Chlorpromazine·HCl] (concentration: 2.5 µM) | 1.06 ± 0.017
24 | CC1(C)O[C@@H]2[C@@H](CO[C@@]3(COS(N)(=O)=O)OC(C)(C)O[C@@H]23)O1 [Topiramate] (concentration: 25 µM) | 0.969 ± 0.024
25 | COc1c(C)c2c(c(O)c1C/C=C(\C)CCC(=O)O)C(=O)OC2 [Mycophenolic Acid] (concentration: 2.5 µM) | 1.01 ± 0.014
26 | CC(=O)NS(=O)(=O)c1ccc(N)cc1 [Sulfacetamide·Na] (concentration: 25 µM) | 0.951 ± 0.038
27 | CS(=O)(=O)OCCCCOS(C)(=O)=O [Busulfan] (concentration: 25 µM) | 1.03 ± 0.016
28 | O=C1c2cccc3c2[C@H](CCC3)CN1[C@@H]1CN2CCC1CC2 [Palonosetron·HCl] (concentration: 25 µM) | 1.07 ± 0.033
29 | CCC1(C)CC(=O)NC1=O (centres undefined) [Ethosuximide] (concentration: 25 µM) | 1.05 ± 0.025
30 | Cc1ccc(S(=O)(=O)NC(=O)NN2CCCCCC2)cc1 [Tolazamide] (concentration: 25 µM) | 1.03 ± 0.053
31 | O=C(O)c1cn(C2CC2)c2cc(N3CCNCC3)c(F)cc2c1=O [Ciprofloxacin] (concentration: 25 µM) | 0.9157 ± 0.008
32 | CC12CC3CC(C)(C1)CC(N)(C3)C2 [Memantine·HCl] (concentration: 25 µM) | 1 ± 0.061
33 | Clc1ccc2nsnc2c1NC1=NCCN1 [Tizanidine·HCl] (concentration: 25 µM) | 1.01 ± 0.014
34 | Oc1ncnc2[nH]ncc12 [Allopurinol] (concentration: 25 µM) | 0.965 ± 0.013
35 | CC[C@H](C)C(=O)O[C@H]1C[C@@H](C)C=C2C=C[C@H](C)[C@H](CC[C@@H]3C[C@@H](O)CC(=O)O3)[C@H]21 [Lovastatin] (concentration: 25 µM) | 1.16 ± 0.046
36 | Cc1ccsc1C(=CCCN1CCC[C@@H](C(=O)O)C1)c1sccc1C [Tiagabine·HCl] (concentration: 25 µM) | 0.936 ± 0.064
37 | CN(C)CCCC1(c2ccc(F)cc2)OCc2cc(C#N)ccc21 (centres undefined) [Citalopram·HBr] (concentration: 25 µM) | 0.951 ± 0.031
38 | CC(C)(C#N)c1cc(Cn2cncn2)cc(C(C)(C)C#N)c1 [Anastrozole] (concentration: 25 µM) | 0.98 ± 0.021
39 | O=C1CCC(N2C(=O)c3ccccc3C2=O)C(=O)N1 (centres undefined) [Thalidomide] (concentration: 25 µM) | 0.922 ± 0.015
